Anthrax LF inh2 = inhibitors of Bacillus anthracis lethal factor protease; P15917; multiplex microsphere protease cleavage assay, LF; inhibition, % at 10 µM; hit rate 0.12% among 360,000; also: plate controls were buffer without enzyme for full effect and enzyme alone for no effect
Target sequence (P15917 whole entry, looked up): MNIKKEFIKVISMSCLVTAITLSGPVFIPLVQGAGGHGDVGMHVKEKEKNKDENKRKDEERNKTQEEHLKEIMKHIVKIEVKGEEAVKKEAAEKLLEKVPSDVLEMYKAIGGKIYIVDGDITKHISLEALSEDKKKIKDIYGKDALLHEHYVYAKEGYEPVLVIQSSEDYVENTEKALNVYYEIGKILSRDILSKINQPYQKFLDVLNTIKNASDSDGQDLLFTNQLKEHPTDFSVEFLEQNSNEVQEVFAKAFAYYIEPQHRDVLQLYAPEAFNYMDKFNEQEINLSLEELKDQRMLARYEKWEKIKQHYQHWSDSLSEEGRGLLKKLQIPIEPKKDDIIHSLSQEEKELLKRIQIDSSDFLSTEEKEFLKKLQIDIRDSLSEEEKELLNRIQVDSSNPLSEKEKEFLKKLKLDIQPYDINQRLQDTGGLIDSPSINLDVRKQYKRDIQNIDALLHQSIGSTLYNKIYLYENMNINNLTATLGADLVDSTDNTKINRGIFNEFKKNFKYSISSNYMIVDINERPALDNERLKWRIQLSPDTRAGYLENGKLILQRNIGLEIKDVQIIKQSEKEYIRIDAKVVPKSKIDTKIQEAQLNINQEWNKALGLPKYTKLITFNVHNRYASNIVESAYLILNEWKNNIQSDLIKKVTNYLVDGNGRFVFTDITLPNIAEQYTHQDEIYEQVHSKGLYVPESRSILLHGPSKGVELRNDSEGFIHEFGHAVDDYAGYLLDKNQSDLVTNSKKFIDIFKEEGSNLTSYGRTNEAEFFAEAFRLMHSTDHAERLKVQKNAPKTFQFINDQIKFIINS
BoNT-F LC inh = BoNT F light chain protease inhibition. Multiplex microsphere protease cleavage assay, flow cytometry. AID 588497. inhibition, % at 10 µM. hit rate 0.22% among 360,000; in the data active = inhibition above about 35%, passing the limit was not always enough; inconclusive = no clear call, values can overlap the other calls; also: plate controls were buffer without enzyme for full effect and enzyme alone for no effect
BoNT-A LC inh2 = BoNT A light chain protease inhibition. inhibition, % at 10 µM. AID 588499. multiplex microsphere protease substrate cleavage, flow cytometry. hit rate 0.17% among 360,000; also: plate controls were buffer without enzyme for full effect and enzyme alone for no effect
Bead autofluor = compound fluorescence in toxin protease inhibitor counterscreen; compound autofluorescence counterscreen, microsphere flow cytometry; active compounds read high; AID 624483; fluorescence intensity (no concentration beside the values); hit rate 3.1% among 360,000; in the data active = fluorescence intensity above about 16000; inconclusive = no clear call, values can overlap the other calls
Starred values were filed as active, the others as inactive; ? = inconclusive. Most compounds without a hit are left out; they make up all but 3.5% or so of the library. Rule as the data show it, unless noted: active = inhibition above about 30%; inconclusive = no clear call, values can overlap the other calls; inactive = below that.

SMILES	Anthrax LF inh2	BoNT-F LC inh	BoNT-A LC inh2	Bead autofluor
O=c1[nH][nH]c2c1[C@H](c1ccc(F)cc1)O[C@H](CCC(F)(F)F)C2	-3	-6	0	4118
Cc1ccc(C2=NS(=O)(=O)N(C)C(C(=O)NCc3ccccc3)=C2)cc1	1	-6	-1	5289
O=C(c1cccc2c1-c1ccccc1/C2=N/O)N1CCCCC1	3	-3	?	20508*
O=C(CSc1nnc(-c2cnccn2)n1Cc1ccco1)c1ccc2ccccc2c1	0	-3	?	21448*
COc1ccc2cc(C(=O)NCc3ccco3)c(=Nc3ccc(C(=O)O)cc3)oc2c1	2	-3	-1	4196
c1ccc2c(c1)oc1c(N3CCOCC3)ncnc12	0	-2	0	2705
Cc1ccccc1C(=O)NCCCNC(=O)c1ccccn1	9	2	1	3415
CC1Cc2ccccc2N1C(=O)Cn1c(=O)cc(O)c2ccccc21 (stereo not given)	-4	-9	?	24078*
COc1ccc(C(=O)c2cnc(C(C)C)n2C)cc1	-4	-15	0	7218
COc1ccc(NC(=O)c2oc3ccccc3c2NC(=O)c2ccc3c(c2)OCO3)cc1	-3	-2	2	22577*
C=CC[C@H](CC(=O)N(CCO)Cc1ccccc1)C(=O)NCCOC(=O)[C@H](CC=C)CC(=O)OC(C)(C)C	0	-10	0	3809
CCOc1cc(C(=O)NCCCNC(=O)c2cc(OCC)c(OCC)c(OCC)c2)cc(OCC)c1OCC	-2	-4	0	6282
COc1ccccc1/C=C/C(=O)OCC(=O)N1c2ccccc2CC1C (stereo not given)	-5	2	3	6227
CC(C)(C)OC(=O)N(CCc1ccccc1)Cc1cccc(OCc2cccc(NC(=O)c3ccccc3)c2)c1	-2	-11	0	3689
COc1ccc(CNC(=O)c2ccc(CS(=O)(=O)c3ccc(Br)cc3)o2)cc1	-4	-2	-1	5540
COc1ccc(C(=O)N2CCCC(c3nc(-c4cccs4)no3)C2)cc1OC (stereo not given)	-1	-7	-4	25010*
Clc1cccc(CSc2ncn(-c3ccccc3)n2)c1	0	-4	-1	16759*
COc1ccccc1NC(=O)c1ccc2nc(-c3ccccc3)c(-c3ccccc3)nc2c1	-5	2	?	20872*
COc1ccccc1NS(=O)(=O)c1ccc(C(=O)NCC(c2ccccc2OC)N2CCCC2)cc1 (stereo not given)	-5	2	-1	13517
O=C(NCc1cccs1)C1CCCN(c2nc3ccccc3o2)C1 (stereo not given)	1	1	1	16144*
CCc1cc(C(=O)OC)c(NC(=O)CC2NCCNC2=O)s1 (stereo not given)	0	0	?	21532*
O=S(=O)(NCCOc1ccccc1)c1ccc2ccccc2c1	2	3	?	19154*
COc1ccc(CCN2CC(C(=O)N3CCCCCC3)CCC2=O)cc1 (stereo not given)	-4	1	0	3902
COCCn1cc(C(=O)N2CCCC(C)C2)c2c3ccccc3n(C)c2c1=O (stereo not given)	-2	4	0	11638
NS(=O)(=O)c1ccc(NC(=O)C2C3C=CC(C3)C2C(=O)O)cc1 (stereo not given)	3	-8	-1	3561
SMILES	Anthrax LF inh2	BoNT-F LC inh	BoNT-A LC inh2	Bead autofluor
Cc1nc2ccccc2c2nc(NC(=O)Cc3ccccc3)nn12	-8	-7	?	17263*
C=CCn1c(COc2ccc(F)cc2)nnc1SCC(=O)N1CC(=O)Nc2ccccc21	1	-4	-4	21515*
Cc1c(NC(=O)c2c(F)c(F)c(F)c(F)c2F)c(=O)n(-c2ccccc2)n1C	-3	4	2	3652
Cc1cc2cc(CN(CCCN3CCOCC3)C(=O)NC3CCCCC3)c(=O)[nH]c2cc1C	-2	-2	-1	23619*
COc1ccc(OC)c(NS(=O)(=O)c2cccs2)c1	-1	5	3	22109*
COCCNC(=O)NC(=O)COC(=O)Cc1ccc2c(c1)OCCO2	0	1	0	22511*
COc1cc2nc(/C=C/c3cc(OC)c(OC)c(OC)c3)sc2cc1SC	21	13	54*	3237
COc1ccc(S(=O)(=O)N2CCOC2CNC(=O)C(=O)NCCN2CCOCC2)cc1 (stereo not given)	?	?	?	5643
NC(=O)c1c(NC(=O)CSc2nc3c(c(C(F)(F)F)n2)CCc2ccccc2-3)sc2c1CCCC2	-3	-8	0	11293
CCSc1nc2sc3c(c2c(=O)n1-c1ccccc1)CCN(C(C)C)C3	4	46*	57*	6785
CCOc1ccc(-n2c(C)nc3cc(C(=O)NCCN4CCOCC4)ccc32)cc1	1	4	0	7593
Cc1cc(N)ccc1N1CCCC1	-74	-116	-3	1599
CC1CCN(C(=O)c2ccc(NS(C)(=O)=O)cc2)CC1	1	0	?	19949*
CSc1nc(-c2ccc(Cl)cc2)nn1S(=O)(=O)c1ccccc1	-6	-2	0	4249
Cc1ccc(C(O)c2ncc(-c3ccc4ccccc4c3)[nH]2)cc1F (stereo not given)	-3	-3	-1	3588
CCOc1ccc(C(=O)N2CCC(C(=O)c3ccc4c(c3)OCCO4)CC2)cc1	1	0	1	17361*
CCCC(NS(=O)(=O)c1ccc(Br)cc1)C(=O)O (stereo not given)	4	-9	-4	25446*
COC(=O)c1sccc1NC(=O)c1cc(C)on1	-1	-9	?	17750*
O=C(NCC1CCCO1)c1cc2n(n1)C(C(F)(F)F)CC(c1ccc(Br)cc1)N2 (stereo not given)	2	1	?	20177*
CCOC(=O)C1=CCN(S(=O)(=O)c2ccccc2Br)C1c1ccccc1 (stereo not given)	-5	-2	0	6488
CCOC(=O)N1CCC(=NNS(=O)(=O)c2cccc([N+](=O)[O-])c2)CC1	-2	-8	-8	22772*
O=C(NCCN1CCOCC1)C1CCC(=O)N1Cc1ccc(F)cc1 (stereo not given)	0	-4	-1	24197*
O=C(NCc1ccccc1Cl)c1[nH]c(C(F)(F)F)nc1-c1ccccc1	1	1	0	5152
CCNc1ccc(Br)cc(C(=O)/C=C/c2ccc(Cl)cc2Cl)c1=O	43*	28	?	17500*
CC(=O)Oc1ccc(C2=Cc3ccc(OC(C)=O)cc3OC2C)cc1 (stereo not given)	-9	-15	-1	3602
SMILES	Anthrax LF inh2	BoNT-F LC inh	BoNT-A LC inh2	Bead autofluor
COc1cccc(OCCCn2cc(/C=C3/C(=N)N4C=C(C)SC4=NC3=O)c3ccccc32)c1	5	-45	50*	24218*
C=CCc1ccc(OCCOCCN(C)C)c(OC)c1	-2	14	0	3818
CCOC(=O)C1=NOC2C3CC(C12)C1C(=O)N(CCc2ccc(OC)c(OC)c2)C(=O)C31 (stereo not given)	-3	0	0	4073
CCN(CC)CC(=O)Nc1scc2c1c(=O)oc1ccccc12	-5	17	4	3811
Cc1ccc(C(=O)n2cc(CCN3CCS(=O)(=O)CC3)c3ccccc32)cc1	-3	1	0	16475*
COc1ccc2c(c1)c(=O)oc1cc(OCC(=O)N3CCCC(C)C3)ccc12 (stereo not given)	-2	4	0	2969
CCCCC1Cc2[nH]c(=S)[nH]c(=O)c2C(C(C)C)O1 (stereo not given)	-13	-4	-1	4128

Compound activity: PubChem BioAssay, NMMLSC
